# Reference: the supplement of paper PMC12350171
# Counter-ions that a name gives are not always drawn.
# Test system: Yersinia pseudotuberculosis
# Test: growth AUC normalised to DMSO control (fraction of control); higher = less growth inhibition, active = hit call of the paper
# Conditions: 20 µM;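 active = AUC significantly below DMSO controls by Student t-fit with adjusted P under 0.01; inactive = not significantly reduced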
# Outline: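 Hemin and NAD were added to the medium for Haemophilus parainfluenzae. All pathogens, after two anaerobic passages, were inoculated at a starting OD578 of 0.01 into pre-reduced mGAM plates with 20 μM compound and 1% DMSO under breathable seals, and OD578 was read hourly for 24 h in three biological replicates. AUC of each growth curve was obtained with the trapezoidal rule up to the exponential-to-stationary transition and normalised to DMSO controls from the same plate.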
row,SMILES,growth AUC normalised to DMSO control
1,CN(C)CCOC(c1ccccc1)c1ccccc1 [Diphenhydramine hydrochloride],0.969 (inactive)
2,COC(=O)C1=C(C#N)NC(C)=C(C(=O)OC(C)C)C1c1cccc([N+](=O)[O-])c1 (stereo not given) [Nilvadipine],1.02 (inactive)
3,Nc1nc2n[nH]nc2c(=O)[nH]1 [Azaguanine-8],0.996 (inactive)
4,CCN(CC)CCOC(=O)C(Cc1cccc2ccccc12)CC1CCCO1 (stereo not given) [Nafronyl oxalate],0.992 (inactive)
5,O=c1n(CCCN2CCN(c3cccc(Cl)c3)CC2)nc2ccccn12 [Trazodone hydrochloride],0.984 (inactive)
6,CCCOc1ccc(C(=O)OCCN(CC)CC)cc1N [Proparacaine hydrochloride],1 (inactive)
7,CN1CCCN(C(c2ccccc2)c2ccc(Cl)cc2)CC1 (stereo not given) [Homochlorcyclizine dihydrochloride],0.965 (inactive)
8,CCCCOC(=O)c1ccc(N)cc1 [Butamben],0.937 (inactive)
9,OC(CCN1CCCCC1)(c1ccccc1)c1ccccc1 [Pridinol methanesulfonate salt],0.988 (inactive)
10,CCCNC(C)C(=O)Nc1ccccc1C (stereo not given) [Prilocaine hydrochloride],0.998 (inactive)
11,COc1cccc2c1C(=O)c1c(O)c3c(c(O)c1C2=O)C[C@@](O)(C(=O)CO)C[C@@H]3O[C@H]1C[C@H](N)[C@H](O)[C@H](C)O1 [Doxorubicin hydrochloride],0.906 (active)
12,CCC(=O)OCC(=O)[C@@]1(OC(=O)CC)[C@H](C)C[C@H]2[C@H]3[C@H]([C@@H](O)C[C@@]21C)[C@@]1(C)C=CC(=O)C=C1C[C@H]3Cl [Alclometasone dipropionate],1.01 (inactive)
13,Nc1nc(N)nc(-c2cc(Cl)ccc2Cl)n1 [Irsogladine maleate],0.995 (inactive)
14,CC(C)(C)NCC(O)c1ccc(O)c(CO)c1 (stereo not given) [Salbutamol],0.985 (inactive)
15,C[C@H](CCC(=O)O)[C@H]1CC[C@H]2[C@@H]3[C@@H](O)C[C@@H]4C[C@H](O)CC[C@]4(C)[C@H]3CC[C@]12C [Urosiol],1.01 (inactive)
16,OCCN1C[C@H](O)[C@@H](O)[C@H](O)[C@H]1CO [Miglitol],0.991 (inactive)
17,CCCC(CCC)C(=O)O [Valproic acid],1.01 (inactive)
18,CCOC(=O)c1ccc(N)cc1 [Benzocaine],1.03 (inactive)
19,CCSc1ccc2c(c1)N(CCCN1CCN(C)CC1)c1ccccc1S2 [Thiethylperazine maleate],0.99 (inactive)
20,COC(=O)Nc1nc2cc(C(=O)c3ccc(F)cc3)ccc2[nH]1 [Flubendazol],0.994 (inactive)

row,SMILES,growth AUC normalised to DMSO control
1,O=C(Cn1ccnc1[N+](=O)[O-])NCCO [Etanidazole],1.02 (inactive)
2,Cc1cccc(N(C)C(=S)Oc2ccc3ccccc3c2)c1 [Tolnaftate],0.986 (inactive)
3,CCC(C)n1ncn(-c2ccc(N3CCN(c4ccc(OCC5COC(Cn6cncn6)(c6ccc(Cl)cc6Cl)O5)cc4)CC3)cc2)c1=O (stereo not given) [Itraconazole],0.998 (inactive)
4,C[C@]12C[C@H](O)[C@H]3[C@@H](CCC4=CC(=O)CC[C@@]43C)[C@@H]1CC[C@@H]2C(=O)CO [Corticosterone],0.996 (inactive)
5,Nc1c(Br)cc(Br)cc1CN[C@H]1CC[C@H](O)CC1 [Ambroxol hydrochloride],1 (inactive)
6,O=C(O)c1cn(C2CC2)c2cc(N3CCNCC3)c(F)cc2c1=O [Ciprofloxacin hydrochloride monohydrate],0.0762 (active)
7,OCCOCCN1CCN(C(c2ccccc2)c2ccc(Cl)cc2)CC1 (stereo not given) [Hydroxyzine dihydrochloride],0.865 (inactive)
8,CN1CCC(OC(c2ccccc2)c2ccccc2)CC1 [Diphenylpyraline hydrochloride],0.987 (inactive)
9,NCc1ccc(S(N)(=O)=O)cc1 [Mafenide hydrochloride],0.969 (inactive)
10,O=C(O)CCc1nc(-c2ccccc2)c(-c2ccccc2)o1 [Oxaprozin],0.994 (inactive)
11,CCN(CC)CCNC(=O)c1cc(Br)c(N)cc1OC [Bromopride],1 (inactive)
12,CN(C/C=C/c1ccccc1)Cc1cccc2ccccc12 [Naftifine hydrochloride],1.04 (inactive)
13,Nc1nc(=O)n([C@@H]2CS[C@H](CO)O2)cc1F [(-) Emtricitabine],0.981 (inactive)
14,CC(C(=O)O)c1ccc(C(=O)c2cccs2)cc1 (stereo not given) [Suprofen],1.02 (inactive)
15,OCCN1CCN(CCCN2c3ccccc3C=Cc3ccccc32)CC1 [Opipramol dihydrochloride],0.996 (inactive)
16,c1ccc(CC2=NCCN2)cc1 [Tolazoline hydrochloride],1.01 (inactive)
17,CC=C(C)C(=O)OC1C(OC(C)=O)C2(CO)C(O)CC3(C)C(=CCC4C5(C)CCC(OC6OC(C(=O)O)C(OC7OC(CO)C(O)C(O)C7O)C(O)C6OC6OC(CO)C(O)C(O)C6O)C(C)(CO)C5CCC43C)C2CC1(C)C (stereo not drawn) [Beta-Escin],0.999 (inactive)
18,N=C(N)N/N=C/c1c(Cl)cccc1Cl [Guanabenz acetate],0.973 (inactive)
19,CCN1CCC[C@H]1CNC(=O)c1c(OC)ccc(Br)c1OC [Remoxipride hydrochloride],1.01 (inactive)
20,C/C=C(/C(=C/C)c1ccc(O)cc1)c1ccc(O)cc1 [Dienestrol],1.02 (inactive)
